Data reported in ChEMBL document CHEMBL3988442, “University of Dundee, Small-Polar-MMV Screening Library” (2021).
Screen size: about 53,000 compounds; about 900 (1.7%) showed an effect of 50% or more. Only a selection was taken, and strong results are over-represented in it overall.

Each molecule was assayed on Mycobacterium tuberculosis (assay: Cornell - Phenotypic assay to identify agents that inhibit growth of Mycobacterium tuberculosis). Details: 10 mM as filed; unlikely as a test dose.
Format: functional
Parameters: scale not given: direction of the effect not stated beside the values

For Cc1cc(N2CCC(Cc3ccncc3)C2)ncn1 (configuration not stated), which “Percent Effect” value is on record?
Its value is -20.77%.

How did the “Percent Effect” value turn out when CS(=O)(=O)N1CCC(OCCCc2ccccc2)C1 (configuration not stated) was run?
Its value is 18.05%.

COc1ccc(-c2nnc(SC(C)C(=O)NC3CCCC3)[nH]2)c(OC)c1 (configuration not stated) was tested. Which “Percent Effect” value did it give?
The value was -11.32%.

With COc1ccc(C2CC(=O)Nc3nc(N4CCOCC4)sc32)cc1 (configuration not stated) as the molecule, how does the “Percent Effect” value read?
The value was 22.64%.

For CN1CCOC(CNCc2coc(-c3cccc(Cl)c3)n2)C1 (configuration not stated), which “Percent Effect” value is on record?
The value was 12.33%.

With CSC(C)CCN(Cc1ccccn1)Cc1sccc1C (configuration not stated) as the molecule, how does the “Percent Effect” value read?
Its value is 52.37%.

Which “Percent Effect” value does the source give for NC1(CN2CCCCC2)CCCCC1 here?
Its value is -23.07%.

For COc1ccc(CNC(=O)Nc2ccc(S(=O)(=O)C(F)F)cc2)cc1, which “Percent Effect” value is on record?
Its value is 13.14%.

With CC(C)=CCN1C[C@@H]2CN(C(=O)c3ccc(CO)cc3)C[C@]2(C(=O)O)C1 as the molecule, how does the “Percent Effect” value read?
Its value is 22.99%.

COc1ccccc1CNCc1nn(-c2ccccc2)c2c1CCC2 was tested. Which “Percent Effect” value did it give?
The value was 75.02%.

With CCOc1cccc2c1OCC(C(=O)NS(=O)(=O)c1ccc(C)s1)=C2 as the molecule, how does the “Percent Effect” value read?
Its value is 107.6%.

How did the “Percent Effect” value turn out when O=C(Nc1nc2c(s1)CCC2)NC1CCCC1 was run?
The value was 34.54%.

Which “Percent Effect” value does the source give for CCc1cnc(CN(C)C2CCN(CC3CCN(C(C)=O)CC3)C2)o1 (configuration not stated) here?
The value was 6.622%.

Cc1nc(NC(=O)c2c(-n3cnnn3)sc3c2CCCC3)sc1C was tested. Which “Percent Effect” value did it give?
Its value is 19.43%.

With O=C(C[C@@H]1COC[C@H]2CN(Cc3ccccn3)C[C@@H]12)N1CCOCC1.O=C(O)C(F)(F)F.O=C(O)C(F)(F)F as the molecule, how does the “Percent Effect” value read?
The value was 6.339%.

For Cc1[nH]nc2ncc(C(=O)N3CCCC3c3noc(C(C)C)n3)cc12 (configuration not stated), which “Percent Effect” value is on record?
The value was 24.5%.

How did the “Percent Effect” value turn out when Cn1nccc1-c1ccc2nc(C3CCN(CC4CC4)CC3)nn2c1.O=C(O)C(F)(F)F.O=C(O)C(F)(F)F was run?
The value was -10.01%.

Cc1cnn(CCNCc2ccc(OCc3cccnc3)cc2)c1 was tested. Which “Percent Effect” value did it give?
Its value is -17.94%.

How did the “Percent Effect” value turn out when Cc1cccc(CN2CCC(Cc3ccccc3F)CC2)n1 was run?
The value was 56.1%.

COCCN1C(=O)CO[C@H]2CN(Cc3cccc(OC)c3F)C[C@@H]21 was tested. Which “Percent Effect” value did it give?
Its value is -23.69%.

For Cc1[nH]n(-c2ccccc2)c2nnc(N)c1-2, which “Percent Effect” value is on record?
The value was 107.4%.

With O=C(Cc1ccn[nH]1)N1CCc2cc(Br)sc2C1 as the molecule, how does the “Percent Effect” value read?
The value was 17.86%.

For Cc1cc(N[C@H]2CCCN(Cc3ccccc3)C2)n2nc(C)cc2n1, which “Percent Effect” value is on record?
Its value is -6.549%.

With Cc1cc(C)n(C2CN(Cc3noc(-c4ccccc4)n3)C2)n1 as the molecule, how does the “Percent Effect” value read?
The value was 16.77%.

With Cc1c(Cl)cccc1NC(=O)N1CCN(Cc2ccccn2)CC1 as the molecule, how does the “Percent Effect” value read?
Its value is 28.2%.

Which “Percent Effect” value does the source give for Cc1[nH]/c(=N/C(=O)Cn2nc(N3CCOCC3)ccc2=O)sc1C here?
The value was -3.782%.

With COc1ccc(Cl)cc1CCNC(=O)NCc1ncnn1C as the molecule, how does the “Percent Effect” value read?
The value was 19.31%.

CC(C)c1cc(CN2CCC(N)CC2)no1 was tested. Which “Percent Effect” value did it give?
The value was -17.69%.

Which “Percent Effect” value does the source give for CC(C)(CC(=O)Nc1cccc(Oc2ccccn2)c1)C(=O)O here?
The value was -19.67%.

Cc1nc(C)c(C(=O)N2CCc3nnc(C4CCCN4C)n3CC2)s1 (configuration not stated) was tested. Which “Percent Effect” value did it give?
Its value is 53.89%.

With CCc1ccccc1-c1cc(C)nc(N)n1 as the molecule, how does the “Percent Effect” value read?
The value was 13.97%.

Which “Percent Effect” value does the source give for CCOc1ccccc1C(=O)N1CC(=O)N(C2CCC2)CC(O)C1 (configuration not stated) here?
Its value is 12.12%.

With CC(=O)N1CCCC1c1cccc(Oc2ccccc2F)n1 (configuration not stated) as the molecule, how does the “Percent Effect” value read?
Its value is 16.34%.

Fc1cnc(N2CCO[C@H]3[C@H](OCC4CCOCC4)CC[C@@H]32)nc1.O=C(O)C(F)(F)F was tested. Which “Percent Effect” value did it give?
The value was -12.23%.

With Cc1nc(N2CCOCC2)nc2c1CCN(Cc1ccsc1)CC2.O=C(O)C(F)(F)F as the molecule, how does the “Percent Effect” value read?
Its value is 27.7%.

Which “Percent Effect” value does the source give for Cc1ccc(C2CSCCN2C(=O)c2cccs2)o1 (configuration not stated) here?
Its value is -1.514%.

Which “Percent Effect” value does the source give for CCCn1cc(-c2ccnc(NC3CCc4ccccc43)n2)c(C)n1 (configuration not stated) here?
The value was 36.22%.

With CN(CCS(=O)(=O)c1cc(Cl)ccc1Cl)CC(=O)Nc1cccc(F)c1 as the molecule, how does the “Percent Effect” value read?
The value was 108.9%.

CC(C)c1nc(C2CCCN2CCCc2nc3ccccc3o2)no1 (configuration not stated) was tested. Which “Percent Effect” value did it give?
The value was 73.44%.

Which “Percent Effect” value does the source give for Br.COc1ccc(C(=O)CN(C2=NCCCCC2)c2ccccc2)cc1 here?
The value was 15.77%.

c1ccc(-c2nnc(CN3C[C@@H]4CC[C@H](C3)N(CC3CCC3)C4)o2)cc1 was tested. Which “Percent Effect” value did it give?
Its value is 34.96%.

O=C(c1cc(-c2ccn(CC3CC3)n2)n2ccccc12)N1CCOCC1 was tested. Which “Percent Effect” value did it give?
The value was 96.99%.

With O=C(Cn1ccnc1)N1CCCC(OCc2cccnc2)C1 (configuration not stated) as the molecule, how does the “Percent Effect” value read?
Its value is -41.24%.

With Cc1ccc(CSc2ncc(Br)c(C(=O)O)n2)cc1 as the molecule, how does the “Percent Effect” value read?
The value was 1.969%.

Which “Percent Effect” value does the source give for Cc1cc(-c2cnc(NC3CCCCC3)nc2-c2ccco2)on1 here?
Its value is 97.15%.

CC(C)c1ccc(NS(=O)(=O)CC2=NC(=O)n3cccc3C2=O)cc1 was tested. Which “Percent Effect” value did it give?
Its value is 59.8%.

With COCC(=O)N1CCCCC1c1ccncn1 (configuration not stated) as the molecule, how does the “Percent Effect” value read?
Its value is -40.59%.

With O=C(Nc1cccnn1)NC(CCCO)c1ccccc1 (configuration not stated) as the molecule, how does the “Percent Effect” value read?
The value was -8.222%.

How did the “Percent Effect” value turn out when CCOCCN1CCN(CCc2ccc3c(c2)CCO3)CC1 was run?
Its value is -8.246%.

For Cc1csc(CN2C[C@@H]3COC[C@]3(C(=O)NCc3ccco3)C2)n1, which “Percent Effect” value is on record?
The value was 99.79%.

Which “Percent Effect” value does the source give for c1cc(CN2CCCC(c3ccnc4nccn34)C2)ccn1 (configuration not stated) here?
The value was 21.25%.

With Fc1cccc(CN2CCC(c3n[nH]c4ncccc34)CC2)c1F as the molecule, how does the “Percent Effect” value read?
The value was 12.02%.

Which “Percent Effect” value does the source give for Cc1ccccc1OCCCNC(=O)C1(C)CC(=O)N2C=CC=CC2=N1 (configuration not stated) here?
The value was 54.27%.

Which “Percent Effect” value does the source give for CCOC(=O)[C@H]1CNC[C@H]1C(=O)OCC.Cl here?
Its value is 36.02%.

How did the “Percent Effect” value turn out when Cn1cnc2c1CCN(CCS(=O)(=O)c1ccc(Cl)cc1)C2 was run?
The value was -6.56%.

Fc1ccc(Sc2ccccc2CNC2=NCCN2)cc1.I was tested. Which “Percent Effect” value did it give?
Its value is 18.51%.

With O=C(O)C(F)(F)F.O=C(O)C(F)(F)F.c1c(CN2CCCC2)nc2n1CCN(C1CCOCC1)C2 as the molecule, how does the “Percent Effect” value read?
The value was 3.362%.

With O=C(O)C(F)(F)F.O=C([C@H]1C[C@@H]2CCN(c3cccc(F)c3)C[C@H]2O1)N1CCCC1 as the molecule, how does the “Percent Effect” value read?
The value was 12.3%.

With Cc1nc(N)ncc1C(=O)N1CCCC1(C)C(=O)N(C)C (configuration not stated) as the molecule, how does the “Percent Effect” value read?
The value was 14.34%.

For CCc1nc(NS(=O)(=O)c2cccc(F)c2C)no1, which “Percent Effect” value is on record?
The value was 37.51%.

For O=C(NCCNC(=O)c1scnc1Cl)c1cccs1, which “Percent Effect” value is on record?
Its value is -53.65%.

How did the “Percent Effect” value turn out when Cc1noc(C)c1CCC(=O)Nc1ccn(C)n1 was run?
The value was -3.564%.

How did the “Percent Effect” value turn out when CCc1nc(CNC2CCN(c3ccc(OC)cc3)CC2)cs1 was run?
The value was 27.61%.

For O=C(CCN1CCCC1)N1CC[C@@H](c2ccc3ccccc3c2)[C@H](O)C1, which “Percent Effect” value is on record?
The value was 59.79%.

With Cc1nnc(C(C)N2CCc3[nH]c4ccccc4c3C2)o1 (configuration not stated) as the molecule, how does the “Percent Effect” value read?
The value was 28.26%.

COc1ccccc1NC(=O)c1cnc(C2CCN(C(C)=O)C2)nc1C (configuration not stated) was tested. Which “Percent Effect” value did it give?
The value was 26.28%.

For Cn1ccc(-c2cc(C(=O)N3CCOCC3)c3ccccn23)n1, which “Percent Effect” value is on record?
The value was -21.75%.
